From the supplement of paper PMC6555819

These sequences were tested on VDR:RXRa (NR concentration 270 nM, RXRa partner concentration 90 nM) (assay: PBM binding z-score (relative to random genomic background probes); higher = stronger binding; sequences stand for … in GC…GCGATTGACAGCGTAGAATGAAGG).
Description: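 Protein-binding microarray (Agilent 4x180K custom design, double-stranded 60-nt probes: 5' GC cap, 34-nt variable region, 24-nt constant primer region; full probe sequence given). Purified or IVT nuclear receptor:RXRα heterodimers (3:1 NR:RXRα, mostly 270:90 nM) or homodimers were incubated for 1 h in PBS with 2% milk and no ligand, then detected with Alexa488 antibodies. Fluorescence from o1-orientation probes (~5 replicates averaged) was converted to z-scores against 500 random hg19 background probes. Variable regions are seed direct-repeat (DR0–DR5) sites, all their single-nucleotide variants and half-site ablations.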

| Sequence | PBM binding z-score |
| --- | --- |
| CGAACTAGGTCAGAACAGGACAGCGAAGGATGAT | 0.817 |
| CCTACTGGGCCATCAGGTCACTGATATCAACGTT | 1.34 |
| ACTAGTTGGTCAGATGAGGTCACACACAATTCGG | 4.58 |
| ATCGAAAGGTCGACGTGAGTATAGAGAAAGGGAA | 2.53 |
| TCTTGTAGATAAAAGGTTAAGAAAGCCGAAGCCT | 1.2 |
| TCGAGTAGGTTAGTCAGGGCATTCAGCCAACATA | 2.59 |
| CCTCCGAGGACAACAGGAGGTCAGAGCTGCCAGA | 2.27 |
| TAACCAAGGTGAAAGGTCGTTGATGCACGCCTTG | 3.38 |
| AATACAGGGTCATCGTAGGCCAGAGCACGCACAG | 5.2 |
| ACAGACAGGTGAGTGAATGTAACTCAGCTGGACG | -0.36 |
| TCTATTAGTTGAAGGGCAACCGGCGAGTCCGTTT | 0.946 |
| CGTCCAAGGTCAATGCTAGGTTAGTGAAAGCATT | 4.02 |
| CCTACTGGGCCATCAGGTTATTGATATCAACGTT | 0.0822 |
| GGAACGAGGGCAAAGTTGATAGCGTCTGTCGACG | 1.39 |
| CGTCAAAGTTCAACTAAGGTAACGTGAAGCACGC | 4.37 |
| CAGACTAGGTCAGGGCCAGTATAGGAGGAACGTT | -0.0309 |
| CTCGAAAGGTCGGTTGAGGTGAGTATCCGGATAA | 2.13 |
| TCATATAGGTAAATGCGAGGTGAAAGTCCGATCT | 1.32 |
| GCTGCTTGGTCAGGTTGGTCAGCTAACGGGTACG | -0.35 |
| ACTCGGAGGACACAGGTCAGAGCTACGCCAGTGA | 0.834 |

| Sequence | PBM binding z-score |
| --- | --- |
| CCTGCTTGGTCAATGGTCAGCTAAAGCAGCTCGC | -0.576 |
| CGTCCAAGGTCAGGGTCAGTGAAAGAGACTCGAA | 3.92 |
| TCAGACAGGTCAAGGTAACTCAGGTACGCAGTCG | 3.09 |
| GCAGACAGGTGAAACGCAGGTATCTCAGGGTGGC | -0.475 |
| TCATATGGGTAAAGGTGAAAGTCGAACGATATGA | 0.608 |
| CCTCGGAGGACAGAAGGTCATAGCTGTCCGCTTT | 2.69 |
| AGAACGAGGGCACGCTGAGTAGATAGCAGAGTAG | 0.928 |
| ACTAGCAGGCCAAGTTTGGGTCACTAAAACAAAG | 0.553 |
| ATCTCTAGGTAAAAGGTCAGTGAATCCCGAGGAT | 2.51 |
| TCGAGTAGGTTACCAATGGGGCATCCAGCTTTCT | -0.0688 |
| TCTAGCAGGCCAGAGGGTCACTGAAGAGGTACGG | 1.52 |
| CCTTCTAGGTCATGGTCAGCTAATCTACAGTATG | 2.07 |
| TCTGCTAGGTCAGTTGGTCAACTAACGAGCTGCC | 0.33 |
| CCTACTGGGCCATTCAGAGCTCATTGATCATATG | -0.707 |
| CCAGACAGGTGAAAGGTAACTTAGTCTGGTACGC | 0.744 |
| GCATATAGGTAATACAAGGTGCAAGTCCGATTGT | 0.355 |
| ATCGAAAGATCGAAGGTGAGTATACCCACCCGAA | 0.0219 |
| TCTTGTAGATCAAGCAAGTTAAGAAAGCCTGAGT | 0.328 |
| CCTCGGAGGACAACAGAAGGTCAGAGCTGCCAGA | 1.35 |
| TTACCACGGTGAAGGTCGTTGATCCCTCTGTAGA | 0.957 |
